Source: PubChem
In the library only some 3.9% were active in any assay of this set; here they are far more common.
CCHFV vOTU inh – blocks the CCHF virus ovarian tumor domain protease | CCHFV vOTU protease, Pep-AMC fluorescence | inhibition, % at 11.5 µM | actives 0.55% (n = 370,000); in the data active means inhibition above about 30%
Autofluor counter – flagged as autofluorescent in microsphere protease counterscreen | compound autofluorescence counterscreen, microsphere flow cytometry; active compounds read high | fluorescence intensity (concentration not given with the values) | actives 3.1% (n = 360,000) | AID 624483; in the data active means fluorescence intensity above about 16000; inconclusive means no clear call, values can overlap the other calls
SARS 3CLpro inh – SARS-CoV 3CLpro protease inhibition. actives 0.14% (n = 290,000). P0C6X7. recombinant SARS-CoV 3CLpro, quenched FRET peptide cleavage. inhibition, % at 6 µM; in the data active means inhibition above about 12%
Anthrax LF prot – anthrax lethal factor protease inhibition. actives 0.12% (n = 360,000). inhibition, % at 10 µM. multiplex microsphere protease cleavage assay, LF. AID 588501. P15917
Target sequence (P15917 whole entry, looked up): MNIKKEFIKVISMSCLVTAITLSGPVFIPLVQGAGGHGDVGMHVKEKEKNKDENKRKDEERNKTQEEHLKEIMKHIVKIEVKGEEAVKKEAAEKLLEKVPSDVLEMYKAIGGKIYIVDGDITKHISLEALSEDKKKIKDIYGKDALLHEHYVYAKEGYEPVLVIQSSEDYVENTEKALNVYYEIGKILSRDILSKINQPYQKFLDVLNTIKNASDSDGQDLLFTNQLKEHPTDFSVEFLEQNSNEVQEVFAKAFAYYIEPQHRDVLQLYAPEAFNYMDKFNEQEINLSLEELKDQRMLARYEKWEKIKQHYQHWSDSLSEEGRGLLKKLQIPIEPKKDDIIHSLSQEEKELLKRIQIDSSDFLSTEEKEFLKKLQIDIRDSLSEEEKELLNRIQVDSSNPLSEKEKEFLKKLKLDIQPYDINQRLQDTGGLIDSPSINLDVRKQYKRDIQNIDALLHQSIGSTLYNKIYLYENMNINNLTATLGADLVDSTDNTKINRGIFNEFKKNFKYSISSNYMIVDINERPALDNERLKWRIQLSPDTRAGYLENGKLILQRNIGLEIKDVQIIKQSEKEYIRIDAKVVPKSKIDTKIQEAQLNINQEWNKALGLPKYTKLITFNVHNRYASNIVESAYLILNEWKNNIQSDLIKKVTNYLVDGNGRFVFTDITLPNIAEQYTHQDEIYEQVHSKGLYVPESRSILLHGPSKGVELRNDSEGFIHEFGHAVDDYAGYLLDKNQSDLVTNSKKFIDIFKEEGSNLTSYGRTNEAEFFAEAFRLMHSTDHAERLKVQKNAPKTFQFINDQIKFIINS
BoNT A protease – BoNT A light chain protease inhibition | multiplex microsphere protease substrate cleavage, flow cytometry | inhibition, % at 10 µM | actives 0.17% (n = 360,000)
BoNT F protease – blocks Botulinum neurotoxin F light chain protease. Multiplex microsphere protease cleavage assay, flow cytometry. inhibition, % at 10 µM. actives 0.22% (n = 360,000); in the data active means inhibition above about 35%, passing the limit was not always enough; inconclusive means no clear call, values can overlap the other calls
Each line names hits and unclear results; the compound was inactive in the other large screens. Unless noted, no stated cut-off is given here; in the data, active means inhibition above about 30%; inconclusive means no clear call, values can overlap the other calls; inactive means below that.

CCOC(=O)C1CCN(C(=O)CSCc2nc(-c3ccc(OCC)cc3)oc2C)CC1	none
Cc1cccc(C(=O)Nc2ccc(Cl)cc2C(=O)c2ccccc2)c1	Autofluor counter 20672, BoNT A protease inconclusive
O=C1[C@@H]2CSCN2C(=O)CN1Cc1c(F)cccc1Cl	BoNT F protease inconclusive
Cc1cc(C(=O)NC2CCCc3c2cnn3-c2ccc(C(C)(C)C)cc2)nn1C (stereo not drawn)	none
O=[N+]([O-])c1ccc(C(O)C23CN4CN(CN(C4)C2)C3)cc1 (stereo not drawn)	none
Cc1nnc(C)n1/N=C/c1ccc(C(=O)O)cc1	Autofluor counter 22576
NC(=O)c1nc(N2CCOCC2)nc(N2CCOCC2)n1	none
Cc1ccc(NC(=O)CN2C(=O)CSc3ccc(S(=O)(=O)N4CCCCC4)cc32)cc1	none
Cc1ccn(-c2ccc([N+](=O)[O-])cc2)n1	Autofluor counter 20585
COc1ccc(CC(=O)Nc2ccc(-c3noc(-c4ccccc4OC)n3)cc2)cc1	Autofluor counter 22431, BoNT A protease inconclusive
Cc1nnc(-c2cnn(-c3ccccc3)c2N)n1Cc1ccc(F)cc1	Autofluor counter 19393, BoNT A protease inconclusive
CCOC(=O)N1CCC(Nc2c(NCCN3CCN(Cc4ccccc4)CC3)c(=O)c2=O)CC1	Autofluor counter 21681 (no result: CCHFV vOTU inh)
CSc1nnc(-c2cc(C)on2)n1-c1ccccc1	none
COc1ccc(CCNC(=O)c2cc(-c3cc(Cl)cc(Cl)c3)oc2C)cc1	Autofluor counter 21204
CN(C)/C=C/C(=O)c1ccc(F)cc1F	BoNT A protease inconclusive, BoNT F protease inconclusive
O=C(Nc1ccccc1)O[C@@H]1C[C@H]2CCC(=O)N3CC[C@@H](C1)[C@@H]23	none (no result: CCHFV vOTU inh, Autofluor counter, Anthrax LF prot, BoNT A protease, BoNT F protease)
CC(C)(C)OC(=O)NCCc1nnc(SCC(=O)Nc2ccc(Br)cc2)o1	BoNT F protease inconclusive
CCOC(=O)c1sc(-c2ccccc2)cc1N	none
Cc1noc(C)c1C(=O)NC1CCCc2ccccc21 (stereo not drawn)	Autofluor counter 21318
Cc1ccc(C(=O)NNC(=O)c2ccc(SCC3CCCO3)c([N+](=O)[O-])c2)cc1 (stereo not drawn)	none
CCOC(=O)c1cn(CC)c2ccc(S(=O)(=O)N3CC(C)CC(C)C3)cc2c1=O (stereo not drawn)	Autofluor counter 16593
O=C(Cn1nc(-c2ccccc2)ccc1=O)NCCN1CCN(Cc2ccccc2)CC1	none
O=C(NC1CCCCN(Cc2ccc(OC(F)(F)F)cc2)C1=O)c1ccc2ccccc2c1 (stereo not drawn)	none (no result: Autofluor counter, SARS 3CLpro inh, Anthrax LF prot, BoNT A protease, BoNT F protease)
O=C1CC(c2ccccc2)n2ncnc2N1 (stereo not drawn)	Autofluor counter 21144, BoNT A protease inconclusive
CC(C)(C)OC(=O)N1CCC(C(=O)N2CCC[C@H]2C(=O)O)CC1	Autofluor counter 20337
O=C(Nc1ccc2c(c1)OCO2)Nc1cnccn1	Autofluor counter 21245
COc1ccc(-c2noc(CCC(N)=O)n2)cc1OC	Autofluor counter 22164, BoNT A protease inconclusive
Cc1cc(N2CCCCCC2)nc2ccc(F)cc12	Autofluor counter 19022
COc1ccc(CCn2c(=N)c(S(=O)(=O)c3ccc(Cl)cc3)cc3c(=O)n4ccccc4nc32)cc1	Autofluor counter 21901
CCOc1cc(C(c2c(C)[nH][nH]c2=O)c2c(C)[nH][nH]c2=O)ccc1OS(=O)(=O)c1ccccc1	Autofluor counter 20887
C=CCOC(=O)C1=C(C)OC(N)=C(C(=O)OCC)C12C(=O)N(CC(N)=O)c1ccccc12 (stereo not drawn)	Autofluor counter 19254, BoNT A protease inconclusive
COc1ccc([C@@H]2[C@@H]3C(=O)N(C(C)(C)C)C(=O)[C@@H]3[C@]3(C)C(=O)N(c4ccc(C(F)(F)F)cc4)C(=O)N23)cc1	none
Cc1[nH][nH]c(=O)c1C(c1ccc(-c2ccc(Cl)c(Cl)c2)o1)c1c(C)[nH][nH]c1=O	CCHFV vOTU inh 43.1
C[C@@H]1[C@@H](c2ccccc2)c2cc3ccccc3nc2-c2nc3ccccc3cc2[C@@H]1C(=O)N1CCCC1	none (no result: Autofluor counter, SARS 3CLpro inh, Anthrax LF prot, BoNT A protease, BoNT F protease)
Cc1ccc(NC(=O)Nc2ccc(F)c(Cl)c2)cc1	none
COc1ccc2nc3cc(Cl)ccc3c(Nc3ccc(O)c(CN4CCN(C)CC4)c3)c2c1	none (no result: SARS 3CLpro inh)
NC(=O)c1cc(S(=O)(=O)N2CC=C(c3ccccc3)CC2)cs1	none
COc1ccc(CC(=O)N/N=C(\C)CC(=O)NCc2ccco2)cc1OC	BoNT F protease inconclusive
OCC[C@@H]1C[C@H](O)[C@@H](O)[C@]2(OCc3cc(C(F)(F)F)ccc32)O1	none (no result: SARS 3CLpro inh)
Cc1c(NS(=O)(=O)c2cccc(C(=O)NCc3ccco3)c2)c(=O)n(-c2ccccc2)n1C	Autofluor counter inconclusive (no result: SARS 3CLpro inh)
COc1ccc(C2CC(c3cccc([N+](=O)[O-])c3)=NN2/C(C)=C/C(C)=O)cc1 (stereo not drawn)	Autofluor counter 54573, BoNT F protease 77 (no result: SARS 3CLpro inh)
CCCC[C@@H]1CNCCN1CC1(c2ccccc2)CC1	none (no result: SARS 3CLpro inh)
COc1ccc(C(=O)C[N+]2(C)CCOCC2)cc1	BoNT F protease 46
COc1cc(CC(=O)Nc2ccc(S(=O)(=O)N(C)C)cc2)cc(OC)c1OC	Autofluor counter 23513
N#C/C(=C1\CCCN1)c1nc2ccccc2c(=O)[nH]1	none
COC(=O)c1c(NC(=O)c2cnccn2)sc2c1CCC2	none
COc1ccc(CCNS(=O)(=O)c2ccc(OC)cc2)cc1	none
O=C(NCCN1CCN(c2ccccc2)CC1)c1cccc(Br)c1	Autofluor counter 23925
COc1ccccc1OCCSc1nc2ccccc2n1CC(O)CO (stereo not drawn)	BoNT F protease inconclusive
Cc1ccc(-c2csc3nc(C)n(-n4c(C)ccc4C)c(=O)c23)o1	none
CSc1nnc(-c2nnc(SC)n2-c2ccccc2)n1-c1ccccc1	Autofluor counter 16237
CCCOc1ccccc1N1C(=O)CC(N2CCOCC2)C1=O (stereo not drawn)	Autofluor counter 23760
COc1ccc(C(=O)NNC(=O)CSc2nnc(-c3ccc(O)cc3)n2C)cc1	none
CCCc1cc(=O)n2[nH]c(C)cc2n1	Autofluor counter 24507
Cc1ccccc1Cn1c(Cc2ccccc2)nc2ccccc21	Autofluor counter 24142, BoNT A protease inconclusive
Cc1coc(NC(=O)CSc2nc(-c3ccc(Cl)cc3)cc(C(F)(F)F)c2C#N)n1	Autofluor counter 16407
CCOc1ccc(S(=O)(=O)N/N=C2/CC(c3ccccc3)Oc3ccccc32)cc1 (stereo not drawn)	Autofluor counter 19045
Cc1ccc2c(c1)N(CC(=O)N(Cc1ccc3c(c1)OCO3)CC1CCCO1)C(=O)C(C)O2 (stereo not drawn)	Autofluor counter 23947
Cc1ccc(S(=O)(=O)c2nc(Nc3ccccc3N3CCOCC3)sc2Cl)cc1	Autofluor counter 16143
Cc1ccc2[nH]c(=O)c(NC(N)=S)nc2c1	Autofluor counter 20753
O=C(Nc1ccccc1C(F)(F)F)C1CC(=O)N(c2ccccc2F)C1 (stereo not drawn)	Autofluor counter 21214
COc1cccc(CC(=O)OCC(=O)NNC(=O)c2ccc([N+](=O)[O-])cc2)c1	none
N#Cc1c(NC(=O)/C=C/c2ccco2)sc2c1CCCC2	none
O=C1C=C(OCCF)CC(c2ccccc2C(F)(F)F)O1 (stereo not drawn)	none (no result: Autofluor counter, SARS 3CLpro inh, Anthrax LF prot, BoNT A protease, BoNT F protease)
O=C(CSc1nc2ccccc2c(=O)[nH]1)Nc1ccc(S(=O)(=O)N2CCCC2)cc1	Autofluor counter 16902, BoNT A protease inconclusive
CCOc1ccccc1CNC(=O)C1CCC(=O)N1C(C)C (stereo not drawn)	Autofluor counter 22457
COc1ccc(/C=C(\NC(=O)c2ccco2)C(=O)Nc2ccc(C(C)=O)cc2)cc1	none
Cc1ccc2c(c1)N(Cc1ccncc1)C(=O)C(C)O2 (stereo not drawn)	Autofluor counter 22957
